# Source: PubChem (several laboratories)
# GAA850 FXN act – FXN promoter activators, primary screen, cell-based, luciferase luminescence, HEK293 lucGAA850. HEK293 lucGAA850 FXN promoter luciferase reporter, 24 h; percent of 10 µM SAHA response. activation, % at 6 µM. 0.56% of 360,000 active. AID 540364, 2011;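 active means activation above the average of all compounds screened plus 3 SD, cutoff fixed separately per campaign, cut at about 7.5% in these data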;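 further: 0% = DMSO wells and 100% = 10 µM SAHA wells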
# Gli-Sufu block – Gli-Sufu pathway antagonists, primary screen, luciferase luminescence, Sufu-KO-LIGHT cells, uHTS; Sufu-KO-LIGHT fibroblasts, Gli luciferase reporter luminescence; inhibition, % at 5 µM; 0.74% of 340,000 active;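 active means inhibition above about 55%, limit read from the data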;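 further: 0% = DMSO-treated cells and 100% = wells with medium but no cells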
# Cardio protect – cardioprotection against H2O2-induced cell death, primary screen, uHTS, H9c2 cells, ATPLite luminescence | H9c2 cardiomyocytes, H2O2 injury protection, 2 h | protection from H2O2 cell death, % at 20 µM | 0.63% of 360,000 active | AID 588492, 2011;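 active means compounds giving at least 50% protection of heart cells from peroxide-induced death in the single-dose screen, raw or plate-pattern-corrected value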;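 further: 0% = DMSO wells with peroxide and 100% = DMSO wells without peroxide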
# GalR3 antag – GalR3 antagonists in HEK293 cells, primary screen, cell-based, fluorescence readout; Galanin receptor type 3 (Homo sapiens), O60755; HEK293 GalR3-CNG cAMP membrane potential fluorescence; galR3 body fused to GalR1 C-terminus; inhibition, % at 3 µM; 0.44% of 360,000 active; AID 651719, 2012;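 active means inhibition above the screen-wide average plus 3 SD, cut at about 13% in these data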;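 further: forskolin and galanin both at EC90 stimulate the cells; cAMP rise reported by CNG channel membrane potential dye signal; 0% = forskolin plus galanin with DMSO and 100% = forskolin alone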
# Target sequence (O60755 1-299 limits assumed): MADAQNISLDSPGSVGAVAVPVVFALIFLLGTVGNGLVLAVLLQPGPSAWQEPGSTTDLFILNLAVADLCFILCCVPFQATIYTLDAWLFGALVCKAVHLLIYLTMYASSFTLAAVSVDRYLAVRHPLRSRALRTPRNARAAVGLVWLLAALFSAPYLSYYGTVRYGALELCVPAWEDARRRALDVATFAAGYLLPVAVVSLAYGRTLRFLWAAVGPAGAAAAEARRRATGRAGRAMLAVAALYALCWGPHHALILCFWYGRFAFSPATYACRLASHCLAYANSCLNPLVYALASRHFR
# COUP-TFII inh – NR2F2 transcriptional activity inhibitors, primary screen, cell-based, luciferase reporter, HEK293T, luminescence; inhibition, % at 8.6 µM; COUP transcription factor 2 (Homo sapiens), P24468; AID 686940, 2013; HEK293T NGFI-A luciferase reporter; 0.7% of 370,000 active;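 active means inhibition above a per-plate cutoff, mean inhibition of test wells between control levels plus 3 SD, cut at about 38% in these data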;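 further: cells cotransfected with COUP-TFII expression vector driving the NGFI-A reporter; 0% = median of COUP-TF2 test wells and 100% = reporter-only cells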
# Target sequence (P24468 whole entry, looked up): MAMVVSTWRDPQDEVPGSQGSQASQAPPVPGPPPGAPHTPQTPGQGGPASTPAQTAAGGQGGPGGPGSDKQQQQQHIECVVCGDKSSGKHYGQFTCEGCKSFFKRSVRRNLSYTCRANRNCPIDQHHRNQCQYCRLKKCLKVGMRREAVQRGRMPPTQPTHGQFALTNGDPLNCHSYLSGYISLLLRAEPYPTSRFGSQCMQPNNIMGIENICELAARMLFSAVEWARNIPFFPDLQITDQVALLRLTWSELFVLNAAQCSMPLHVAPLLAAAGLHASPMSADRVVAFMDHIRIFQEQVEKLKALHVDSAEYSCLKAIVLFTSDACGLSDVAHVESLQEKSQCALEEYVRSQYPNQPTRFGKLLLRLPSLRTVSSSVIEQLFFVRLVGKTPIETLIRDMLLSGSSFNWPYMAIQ
# SMARCA2 act – SMARCA2 (BRM) function activators, primary screen, cell-based, luminescence, high throughput; MG213 cells, MMTV-luciferase reporter, dexamethasone, overnight; activation, % at 9.1 µM; 1% of 370,000 active; in the data active means activation above about 7.8%;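 further: 0% = vehicle wells and 100% = reference activator wells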
# VP16 Luc counter – Gal4-VP16 luciferase reporter inhibitors, counter-screen for COUP-TFII antagonist project, cell-based, luminescence, HEK293; shares compounds with COUP-TFII inh; inhibition, % at 8.5 µM; 25% of 2,500 active; AID 687007, 2013; in the data active means inhibition above about 13%
# NR2F2 inh conf – NR2F2 transcriptional activity inhibitors, confirmation, cell-based, luciferase reporter, HEK293, triplicate; shares compounds with COUP-TFII inh; inhibition, % at 8.5 µM; 45% of 2,500 active; HEK293 NGFI-A luciferase reporter, luminescence;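 active means mean inhibition over three repeats above a set limit taken from the earlier primary screen, cut at about 38% in these data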;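 further: 100% = cells given the luciferase reporter alone without the COUP-TF2 vector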
# Active calls of the source: *; . = no result shown. An excerpt weighted towards active compounds, which were near 3.4% of everything screened.
SMILES,GAA850 FXN act,Gli-Sufu block,Cardio protect,GalR3 antag,COUP-TFII inh,SMARCA2 act,VP16 Luc counter,NR2F2 inh conf
COC(=O)[C@@]12C[C@@H](CC(=O)NCC3CCCCC3)C(=O)N(CCc3ccc(OC)c(OC)c3)C1=CCC(C)(C)C2,.,.,.,-7.8,14.7,-6.5,.,.
CCCCn1c(N)c(N(CCOC)C(=O)COC(=O)C(C)Oc2ccc(Cl)cc2)c(=O)[nH]c1=O (centres undefined),0.4,-7.8,1.5,-4.6,3.7,-3.0,.,.
O=C(Nc1ccccc1)c1ccc2snnc2c1,1.4,-37.5,-0.4,-7.3,-20.9,-0.1,.,.
COc1ccc(CN(C(=O)c2ccccc2Br)C2CCS(=O)(=O)C2)cc1 (centres undefined),3.4,5.2,5.2,.,-12.2,-0.8,.,.
NC1=C(Cl)C(=O)c2ccccc2C1=O,1.6,16.5,-15.2,-4.9,-19.3,-5.6,.,.
Nc1cc(=O)[nH]c(SCc2ccc(Cl)cc2Cl)n1,-0.7,4.3,-13.7,3.2,48.2*,-6.6,15.9*,33.8
C=CCN1C(=O)[C@@H](CC(=O)NCCC(C)C)[C@]2(C(=O)OCC)CCCCC/C=C/12,.,.,.,.,10.0,1.4,.,.
CC(=O)Nc1ccc(S(=O)(=O)N2CCN=C2SCc2ccc([N+](=O)[O-])cc2)cc1,-0.6,28.4,-10.1,-3.3,48.0*,-3.5,1.4,22.3
COc1ccc(OCCN2CCN(S(=O)(=O)c3ccccc3C(F)(F)F)CC2)cc1,0.9,26.7,-12.7,-4.6,41.0*,-4.9,-0.3,9.1
CC1CCc2c(sc(NC(=O)CSc3ncn[nH]3)c2C#N)C1 (centres undefined),-11.6,32.5,-8.7,-5.7,85.9*,-11.7,79.9*,84.1*
COc1ccc(-c2csc(NC(=O)C3CCN(C(=O)c4ccc(F)cc4)CC3)n2)cc1OC,-4.4,14.3,-1.2,-2.6,55.1*,-1.4,8.1,20.7
COc1ccc(CCNC(=O)CCNC(=O)c2ccc([N+](=O)[O-])cc2)cc1,-1.7,4.5,-1.9,-9.9,38.5*,0.6,4.0,2.6
COc1ccc2c(c1)C(CC(C)=O)N(c1ccc(-c3cccs3)cc1)C(c1ccsc1)=C2 (centres undefined),.,.,.,-7.5,46.7*,-6.3,-14.4,-1.8
O=C(/C=C/Nc1ccccc1Br)c1ccccn1,-14.9,-75.5,-35.4,-3.0,68.5*,-4.4,61.2*,79.6*
Cc1cccc(NC(=O)C2C(C(=O)O)C3C=CC2C32CC2)c1C (centres undefined),-1.4,3.2,-11.2,-3.1,7.8,0.6,.,.
CCOc1ccc(-c2nc(CSCC(=O)NC3CCC3)c(C)o2)cc1,.,.,.,.,24.0,.,.,.
Cc1cccnc1NCc1ccc(O)c2ncccc12,-0.5,10.4,33.3,-2.3,11.7,-0.1,.,.
Clc1ccc(-n2c(SCc3cccc4ccccc34)nnc2-c2cccnc2)cc1,.,.,.,.,18.4,3.1,.,.
Cc1noc(C)c1COc1ccccc1C(=O)N(C)Cc1ccc(C(C)(C)C)cc1,-2.0,22.0,-18.2,-2.7,40.7*,-2.4,-5.3,15.0
Cc1nn(Cc2ccc(C(=O)NC(C)(C)C)o2)c(C)c1Br,-1.5,-16.0,-30.5,-4.7,48.0*,-3.7,0.8,33.5
CCOc1ccc(C(=O)N2CCC(C(=O)c3ccc4c(c3)OCCO4)CC2)cc1,0.6,-0.1,-5.4,-4.8,13.3,-2.8,.,.
Cc1nc2ncnn2c(N2CCN(c3cccc(C(F)(F)F)c3)CC2)c1C,-1.3,18.5,-18.8,-8.0,43.5*,-6.5,3.2,19.7
CC1(C(=O)O)CCN1C(=O)c1cccc(OC(F)(F)F)c1 (centres undefined),-1.6,.,7.9,-7.0,-1.1,-6.7,.,.
COCCn1c(=O)[nH]c(=O)c2cc(C(=O)c3cc(Cl)ccc3O)cnc21,0.8,0.0,0.4,.,.,.,.,.
CS(=O)(=O)N1CCN(c2ccccc2NC(=O)c2ccc3ccccc3c2)CC1,1.2,2.9,0.8,-2.8,-4.2,-6.1,.,.
SMILES,GAA850 FXN act,Gli-Sufu block,Cardio protect,GalR3 antag,COUP-TFII inh,SMARCA2 act,VP16 Luc counter,NR2F2 inh conf
N=c1ccn(Cc2ccc(Cl)c(Cl)c2)cc1,1.0,45.8,-8.6,1.1,49.4*,-3.4,-6.3,12.0
COC(=O)CSc1nc2nc(-c3cccs3)cc(C(F)(F)F)c2c(=O)[nH]1,0.7,1.9,12.5,-11.7,17.1,-3.0,.,.
C=CCN(C(=O)CSc1nc2[nH]ncc2c(=O)n1-c1ccccc1OC)c1ccccc1,-1.4,3.5,6.8,-3.1,41.7*,-2.8,-6.0,-3.0
Cc1cccc(-c2cccc3c4c([nH]c23)[C@@H]2C[C@H](N(C)C(=O)c3ccccc3C)[C@H]([C@H](C)O)C(=O)N2CC4)c1,.,.,.,.,3.2,0.8,.,.
Cc1cc(/C=C2\Sc3ccccc3N2C)cc(C)[n+]1CC1CCCO1 (centres undefined),-6.7,88.3*,-21.6,-5.3,49.2*,-7.4,11.7,62.0*
CCN(CC)c1ccc(NS(=O)(=O)c2cn(C)c(=O)n(C)c2=O)c(C)c1,2.7,-0.4,-13.5,.,78.4*,-0.8,-13.1,-7.1
O=C(O)c1ccccc1C(=O)c1ccc2c(c1)CCC2,-0.6,28.4,-0.3,-0.1,6.3,-2.9,.,.
O=C(O)CSCC(=O)Nc1ccc(C2CCCCC2)cc1,-18.4,38.4,-1.6,-6.5,90.4*,-10.1,83.2*,77.0*
CC1CN(c2nc3ccccc3nc2SCC(=O)N2CCN(S(=O)(=O)c3ccccc3)CC2)CC(C)O1 (centres undefined),.,.,.,.,42.7*,-4.1,3.0,9.6
Cc1sc2ncnc(SCC(=O)N3CCCC(C(N)=O)C3)c2c1C (centres undefined),3.3,-4.5,1.0,0.1,-9.8,-1.0,.,.
COc1cc(OC)c(N(C)S(=O)(=O)c2cccc(C(=O)OCC(=O)c3c[nH]c4ccccc34)c2)cc1Cl,-7.0,9.0,-11.3,-9.7,62.2*,-7.4,5.8,53.2*
CCCCC1C(C#N)=C(C)NC2=C1C(=O)CC(C)(C)C2 (centres undefined),1.3,5.0,10.4,-3.5,-4.7,-2.8,.,.
O=C(/C=C/c1cccnc1)c1ccc(NC(=O)c2cccc(Br)c2)cc1,5.0,19.9,-3.6,-4.9,-16.4,-1.2,.,.
O=C(Nc1ccc(CN2CCS(=O)(=O)CC2)cc1)c1ccc(C(F)(F)F)cc1,-1.4,5.1,-8.2,-1.3,50.5*,-8.9,12.9,31.7
